A selection: hits, their analogues and other compounds. The true share with any hit is near 9%.
HPGD block = inhibitors of human 15-hydroxyprostaglandin dehydrogenase (HPGD) | hit rate 4.3% among 150,000 | Potency, µM, for inactives: at the top dose activity change, negative = inhibition, actives largely listed as inhibitors | purified HPGD, NADH fluorescence kinetic, PGE2 substrate | P15428; active = well fitted inhibition curve with a large enough effect, not every such curve was filed as active; inconclusive = small, poorly fitted or top-dose-only effect, or another doubt; inactive = no such curve, though single readings can be large or run the other way
Target sequence (P15428 whole entry, looked up): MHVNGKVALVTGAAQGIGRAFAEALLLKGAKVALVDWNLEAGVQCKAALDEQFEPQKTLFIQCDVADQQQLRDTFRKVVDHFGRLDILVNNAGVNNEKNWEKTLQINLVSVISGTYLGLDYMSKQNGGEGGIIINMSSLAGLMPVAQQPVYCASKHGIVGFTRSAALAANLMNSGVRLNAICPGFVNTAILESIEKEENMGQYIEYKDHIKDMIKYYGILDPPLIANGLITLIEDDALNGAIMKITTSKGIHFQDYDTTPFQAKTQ
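NADH formation kinetics: reaction with 30 uM PGE2 and 1 mM NAD+ (final), 20 nM enzyme, Tris-HCl pH 8 with Tween 20, after 15 min compound preincubation at room temperature. Fluorescence change, last versus first of five reads.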
KinaseGlo FLuc = blocks Kinase-Glo luciferase, a counter-screen artifact; Q27757; hit rate 0.28% among 200,000; Potency, µM (titrated, usually from 38.3 µM), inactives show at the top dose activity change, negative = inhibition, actives largely listed as inhibitors; Kinase-Glo luciferase, ATP luminescence, 8 min; also: nearly all actives have a fitted effect of over 60% in size
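Compound is pinned into ATP-containing buffer (10 uM ATP, imidazole pH 7.2, 7 mM MgCl2). Kinase-Glo luciferase reagent is then added. Light output is recorded following an 8-min room-temperature incubation.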
ALDH1A1 block = blocks purified human ALDH1A1 activity | Potency, µM (highest dose often 75.3 µM), without a hit: top-dose activity, negative = inhibition, hits mostly inhibitors | hit rate 7.3% among 220,000 | Purified ALDH1A1, NADH fluorescence, propionaldehyde substrate; active = well fitted inhibition curve with a large enough effect, not every such curve was filed as active; inconclusive = small, poorly fitted or top-dose-only effect, or another doubt; inactive = no such curve, though single readings can be large or run the other way;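 also: plate controls were no enzyme wells and a reference inhibitor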
Target sequence (P00352 whole entry, looked up): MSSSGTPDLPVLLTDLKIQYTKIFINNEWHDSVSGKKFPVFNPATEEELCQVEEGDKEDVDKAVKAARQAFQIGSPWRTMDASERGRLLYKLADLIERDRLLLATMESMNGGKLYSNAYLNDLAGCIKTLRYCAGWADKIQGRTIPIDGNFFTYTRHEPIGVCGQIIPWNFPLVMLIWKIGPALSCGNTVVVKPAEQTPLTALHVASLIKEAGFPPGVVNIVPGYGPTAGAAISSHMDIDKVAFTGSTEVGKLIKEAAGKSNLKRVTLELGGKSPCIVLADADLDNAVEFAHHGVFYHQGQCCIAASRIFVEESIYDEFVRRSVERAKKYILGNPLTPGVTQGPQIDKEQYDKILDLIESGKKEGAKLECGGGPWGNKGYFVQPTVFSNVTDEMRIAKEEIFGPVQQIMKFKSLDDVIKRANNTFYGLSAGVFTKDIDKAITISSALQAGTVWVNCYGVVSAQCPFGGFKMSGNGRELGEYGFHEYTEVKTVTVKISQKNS
IMPase Li inh = cell-permeable IMPase inhibitors with lithium potentiation; Potency, µM (top dose mostly 59.4 µM), inactives show at the highest dose activity, negative = IMPase inhibition, usual class: inhibitors; AID 1457; hit rate 0.35% among 210,000; CHO-M1 cells, IP1 TR-FRET (IP-One), carbachol + lithium;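 also: IP1 builds up when IMPase is blocked and the TR-FRET signal falls; plate controls were basal vehicle for no effect and high inhibitor control for full effect; nearly all actives have a fitted effect of over 50% in size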
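Steps: plate 2000 CHO-M1 cells per well and culture 16–30 h; add compound and lithium; incubate 30 min, 37C; add d2-IP1 tracer and Eu cryptate anti-IP1 antibody in lysis buffer; read after 10 min at room temperature.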
LMNA splice mod = LMNA splicing modulation; HeLa LMNA splicing GFP/RFP minigene ratio, 48 h; Potency, µM (series often up to 46.1 µM), without a hit: at the highest dose ratio change, negative = inhibition, most hits filed as inhibitors; hit rate 0.01% among 200,000; AID 1487; active = well fitted inhibition curve with a large enough effect in the signal ratio, with a control signal flat, not every such curve was filed as active; inconclusive = small, poorly fitted or top-dose-only effect, or effect the other way, or a change in a side signal; the % refers to the signal ratio
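S3 HeLa cells stably expressing lamin A-EGFP splicing minigene plus DsRed2, 600 cells/well, 48 h compound exposure at 37C. Laser-scanning cytometry; analysed as GFP (500-530 nm)/RFP (575-640 nm) total intensity ratio; 0.5% DMSO vehicle.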
Starred values were filed as active, the others as inactive; u = inconclusive; x = not tested or not shown; [ ] = another dose, or the depositor's remark. Unless noted, calls follow the shape of the dose curve; as a rule, active = well fitted curve in the direction sought with a large enough effect; inconclusive = small, poorly fitted or top-dose-only effect, or another doubt; inactive = no such curve, though single readings can be large; an effect the other way counts as inactive or inconclusive. Unless noted, % is scaled to controls: 0 for no effect and ±100 for the full control effect; potency is read from the fitted curve at half-maximal effect.

SMILES	HPGD block	KinaseGlo FLuc	ALDH1A1 block	IMPase Li inh	LMNA splice mod
CCCCCCCNC(=O)c1ccc(N2CCC3(CC2)OCCO3)c([N+](=O)[O-])c1	-13.6%	-0.7%	25.1µM*	30.8%	u
COc1ccc(-c2nc(C)c(CCNC(=O)c3cccs3)s2)cc1	x	x	x	x	-7.1%[46 µM]
CCOC(=O)c1ccc(N2C(=O)C=CC2=O)cc1	1.41µM*	-4.7%	0.0631µM*	55.6%[38.3 µM]	u
COCC(C)n1c(C)cc(C(=O)COC(=O)C2=NN(c3ccccc3)C(=O)CC2)c1C (stereo not given)	x	2.3%	11.5%	4.7%	2.4%[46 µM]
CCC(C)NC(=O)COc1ccc(S(=O)(=O)N2CCOCC2)cc1 (stereo not given)	-7.1%	-2.7%	5.01µM*	5.2%[38.3 µM]	4.8%
Cc1ccc2c(n1)sc1c(-c3ccc(Br)cc3)c(C#N)c(N)nc12	u	-3.3%	u	-0.5%[38.3 µM]	5.7%
CCCC(=O)OC(=O)CCC	-9.6%	x	u	-6.1%	x
Cc1nc(N)sc1-c1csc(N(C)c2ccc(O)cc2)n1	14.1µM*	5.8%	14.1µM*	12.6%[38.3 µM]	u
COc1cc2c(cc1OC)-c1cc3cc(OC)c(OC)cc3c(=O)n1CC2	u	-0.5%	u	-1.3%	x
O=c1cc(-c2ccccc2)nc(SCCOc2ccccc2Cl)[nH]1	x	8.2%	1.5%	12.8%	-5.3%[46 µM]
O=C(CSc1nc2ccccc2[nH]1)c1ccco1	-6.3%	-8.8%	-6.8%	-5.6%[38.3 µM]	8.5%
O=C1C=CC(=O)N1c1cccc(-c2ccccc2)c1	x	x	0.02µM*	x	x
CC(C)CCNC(=O)CCCOc1cc(=O)n(C)c2ccccc12	15.8µM*	-0.6%	-0.7%	-10.8%[38.3 µM]	u
CCn1c(=O)cc(OCC(=O)N2CCN(c3cccc(C(F)(F)F)c3)CC2)c2ccccc21	u	-5.0%	11.2µM*	26.1%[38.3 µM]	1.7%
COc1ccccc1C1(CC(=O)N2CCCCC2)CCOC(C(C)C)C1 (stereo not given)	25.1µM*	-5.8%	1.3%	-5.9%[38.3 µM]	u
COCCCNC(=O)c1ccc(Cn2c(SCc3ccc(F)cc3)nc3cccnc32)cc1	x	x	x	x	-10.3%[46 µM]
O=C(COC(=O)Cc1ccsc1)NCc1ccc(Cl)cc1	28.2µM*	-1.7%	12.2%	-4.2%	-10.7%
Cc1cc2c3c(c1)C(C)CC(C)(C)N3C(=O)C2=O (stereo not given)	x	-7.7%	0.159µM*	22.3%	3.5%[46 µM]
Cc1ccc(N2CC(C(=O)OCC(=O)Nc3ccccc3F)CC2=O)cc1 (stereo not given)	x	1.4%	-9.4%	-2.3%	-4.8%[46 µM]
Cc1ccc(-c2nc(N/N=C/c3ccncc3)c3ccccc3n2)cc1	-23.9%	2.24µM*	u	4.8%[38.3 µM]	-8.8%
c1ccc(-c2nc(-c3cccc4ccccc34)c(Nc3ccc4ccccc4c3)o2)cc1	-6.9%	1.2%	u	12.8%	x
Cc1nc2[nH]c(=S)[nH]c2cc1Br	u	0.5%	17.8µM*	1.6%[38.3 µM]	u
Cc1ccccc1C(=O)Nc1ccccc1C(=O)OCc1cc(=O)n2ccsc2n1	x	x	x	x	11.0%[46 µM]
O=C(NCc1cccnc1)C(=O)Nc1nc2ccccc2s1	x	-0.1%	0.6%	7.1%	x
NC(=O)c1ccc(N=Cc2ccc([N+](=O)[O-])s2)cc1	-5.2%	-1.2%	20µM*	10.3%	u
SMILES	HPGD block	KinaseGlo FLuc	ALDH1A1 block	IMPase Li inh	LMNA splice mod
Cc1ccc(-c2csc(/C(C#N)=C(\O)CCl)n2)cc1	x	9.4%	u	-3.5%	x
Cc1ccc([N+](=O)[O-])cc1NC(=O)c1ccc(C(C)(C)C)cc1	15.8µM*	-0.7%	-9.2%	12.6%[38.3 µM]	14.3%
COC(=O)c1ccc(COn2nnc3ccccc32)cc1	x	-13.6%	-11.3%	6.2%	-9.0%[9.22 µM]
CN1CCN(CCCNC(=O)CCCOc2cc(=O)n(C)c3ccccc23)CC1	6.6%	0.0%	-1.3%	-4.2%[38.3 µM]	9.6%
O=[N+]([O-])c1cccc(/C=N/n2cnnc2)c1O	-10.6%	-2.3%	-4.0%	-6.3%	-5.5%
CN(C)S(=O)(=O)c1cccc(-n2sc3ccccc3c2=O)c1	x	-6.6%	0.224µM*	7.4%	7.0%[46 µM]
CC(C)(C)C1CCc2c(sc(NC(=O)c3ccco3)c2C(N)=O)C1 (stereo not given)	u	3.7%	u	5.62µM*	-5.7%
CC1(C)CC(=S)Nc2ccccc2S1	15.8µM*	2.5%	10µM*	0.9%	-1.4%
CN(C)c1ncc2nc(-c3cc(F)cc(F)c3)c(=O)n(Cc3cccs3)c2n1	u	-5.5%	u	5.62µM*	x
COc1cccc(-n2nnnc2S(C)(=O)=O)c1	20µM*	4.1%	1.26µM*	27.8%[38.3 µM]	u
Cc1ccc(-c2nn3c(C)nnc3s2)cc1NC(=O)c1ccc(-c2cccc(Cl)c2)o1	22.4µM*	-2.5%	u	11.1%[38.3 µM]	-2.4%
Cc1ccc(C(=O)NCC(c2ccc(Cl)cc2)N2CCCCC2)cc1 (stereo not given)	x	x	x	x	-3.8%[46 µM]
Cc1nc(N2CCC(C)CC2)c2c(C)c(C(=O)O)sc2n1	20µM*	-2.6%	-7.0%	u	17.4%
COCC(=O)N1CCC2(CC1)CCN(c1ncccn1)CC2	-10.9%	-0.1%	-5.8%	5.6%	x
COCCn1c(SCC(=O)N2CCc3ccccc3C2)nc2ccccc2c1=O	-2.9%	4.0%	-12.5%	7.1%	-4.6%
O=C1C(CCCNC(=S)NCc2ccccc2)NC(=S)N1Cc1ccccc1 (stereo not given)	u	-2.2%	31.6µM*	6.9%	-0.9%
COc1ccccc1C1CN(c2ccc(F)cc2F)N=C1c1cccs1 (stereo not given)	u	2.2%	u	14.1µM*	-11.5%
Cc1ccc(C(C)C)cc1S(=O)(=O)NCc1cccnc1	-5.1%	-8.0%	20µM*	12.3%	-11.6%
COc1ccc(C(C)=O)cc1COC(=O)CCCN1C(=O)c2ccccc2C1=O	x	-0.3%	3.55µM*	6.5%	-5.8%[46 µM]
COc1ccc(CNc2ncncc2-c2cccc(NS(C)(=O)=O)c2)c(OC)c1	x	x	8.7%	-6.5%	2.7%
S=C(NC1CCCC1)N1CCOCC1	x	0.9%	5.3%	2.4%	x
CSCC[C@@H]1NC(=O)C/C=C\[C@@H](C)COC(=O)[C@@H](C)COC1=O	x	x	-0.6%[13.5 µM]	x	x
COc1ccc(N(CC(=O)NCCSCc2ccco2)S(=O)(=O)c2ccc(C)cc2)cc1	x	1.5%	20µM*	16.2%	3.7%[46 µM]
Cc1cc(C)c(S(C)(=O)=O)c(Oc2cccc(C(F)(F)F)c2)n1	x	-1.5%	u	3.4%	x
CCCCn1nnnc1NCc1ccc(N(CC)CC)cc1	1.6%	-3.9%	8.7%	33.1%[38.3 µM]	6.1%
Cc1ccc([N+](=O)[O-])c2c1C(N1CC(C)OC(C)C1)C(C)(C)O2 (stereo not given)	x	-0.9%	u	1.7%	29.3%[9.22 µM]
C=CC[C@@H]1[C@H](O)CC[C@@]2(C)[C@H]1CC[C@@H]1[C@@H]2CC[C@]2(C)C([C@H](C)CCCC(C)C)CC[C@@H]12 (stereo not given in full)	x	x	9.3%	3.6%	x
O=C(c1ccncc1)N1CCC2(CCN(Cc3nccs3)CC2)CC1	-3.2%	-0.6%	6.8%	10.6%	x

Screening results from PubChem.
